The full list was thinned out, with the strongest signals kept by preference.
Assays:
Assay in all cases: glycan array binding signal (z-score within array); higher = stronger binding
Conditions in all cases: glycan notation: IUPAC condensed, linker removed
Fuc(a1-2)Gal(b1-3)GlcNAc = biological target: Fuc(a1-2)Gal(b1-3)GlcNAc
Procedure, shortened: (§1)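 Negative Z-scores can be read as non-binding. The Z-score is calculated within each array and then averaged across arrays of one protein sequence at different concentrations or buffers and across linkers. Arrays, 3228 in all, were curated from the Consortium for Functional Glycomics database and kept only where the protein sequence was available.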

[1] = biological target: Fuc(a1-2)Gal(b1-3)GlcNAc(b1-2)Man(a1-3)[Fuc(a1-2)Gal(b1-3)GlcNAc(b1-2)Man(a1-6)]Man(b1-4)GlcNAc(b1-4)[Fuc(a1-6)]GlcNAc
Procedure, shortened: as §1

[2] = biological target: Fuc(a1-2)Gal(b1-3)GlcNAc(b1-3)GalNAc
Procedure, shortened: as §1

[3] = biological target: Fuc(a1-2)Gal(b1-3)GlcNAc(b1-3)[Neu5Ac(a2-6)Gal(b1-4)GlcNAc(b1-6)]Gal(b1-4)Glc
Procedure, shortened: as §1

[4] = biological target: Fuc(a1-2)Gal(b1-4)GlcNAc(b1-6)GalNAc
Procedure, shortened: as §1

[5] = biological target: Fuc(a1-2)[Gal(a1-3)]Gal(b1-4)GlcNAc(b1-2)Man
Procedure, shortened: as §1

[6] = biological target: Fuc(a1-2)[Gal(a1-3)]Gal(b1-4)GlcNAc(b1-2)Man(a1-3)[Fuc(a1-2)[Gal(a1-3)]Gal(b1-4)GlcNAc(b1-2)Man(a1-6)]Man(b1-4)GlcNAc(b1-4)GlcNAc
Procedure, shortened: as §1

[7] = biological target: Fuc(a1-2)[Gal(a1-3)]Gal(b1-4)GlcNAc(b1-3)GalNAc
Procedure, shortened: as §1

[8] = biological target: Fuc(a1-2)[Gal(a1-3)]Gal(b1-4)GlcNAc(b1-3)[Fuc(a1-2)[Gal(a1-3)]Gal(b1-4)GlcNAc(b1-6)]GalNAc
Procedure, shortened: as §1

[9] = biological target: Fuc(a1-2)[GalNAc(a1-3)]Gal(b1-4)GlcNAc(b1-2)Man
Procedure, shortened: as §1

[10] = biological target: Fuc(a1-3)[Gal(b1-4)]GlcNAc(b1-3)GalNAc
Procedure, shortened: as §1

Fuc(a1-4)GlcNAc = biological target: Fuc(a1-4)GlcNAc
Procedure, shortened: as §1

[11] = biological target: Gal(a1-3)Gal(b1-4)GlcNAc(b1-2)Man(a1-3)[Gal(a1-3)Gal(b1-4)GlcNAc(b1-2)Man(a1-6)]Man(b1-4)GlcNAc(b1-4)GlcNAc
Procedure, shortened: as §1

[12] = biological target: Gal(a1-3)[Gal(a1-4)]Gal(b1-4)GlcNAc
Procedure, shortened: as §1

[13] = biological target: Gal(a1-4)Gal(b1-4)GlcNAc(b1-2)Man(a1-3)[Gal(a1-4)Gal(b1-4)GlcNAc(b1-2)Man(a1-6)]Man(b1-4)GlcNAc(b1-4)GlcNAc
Procedure, shortened: as §1

Gal(b1-3)Gal = biological target: Gal(b1-3)Gal
Procedure, shortened: as §1

[14] = biological target: Gal(b1-3)GalNAc(a1-3)[Fuc(a1-2)]Gal(b1-4)Glc
Procedure, shortened: as §1

[15] = biological target: Gal(b1-3)GlcNAc(b1-6)GalNAc
Procedure, shortened: as §1

Gal(b1-3)GlcNAc6S = biological target: Gal(b1-3)GlcNAc6S
Procedure, shortened: as §1

[16] = biological target: Gal(b1-3)[Fuc(a1-4)]GlcNAc
Procedure, shortened: as §1

Gal(b1-4)Gal = biological target: Gal(b1-4)Gal
Procedure, shortened: as §1

[17] = biological target: Gal(b1-4)GlcNAc(b1-2)Man(a1-3)[GlcNAc(b1-2)Man(a1-6)]Man(b1-4)GlcNAc(b1-4)GlcNAc
Procedure, shortened: as §1

[18] = biological target: Gal(b1-4)GlcNAc(b1-2)Man(a1-6)[Man(a1-3)]Man(b1-4)GlcNAc(b1-4)GlcNAc
Procedure, shortened: as §1

[19] = biological target: Gal(b1-4)GlcNAc(b1-2)[Gal(b1-4)GlcNAc(b1-4)]Man(a1-3)[Gal(b1-4)GlcNAc(b1-2)[Gal(b1-4)GlcNAc(b1-6)]Man(a1-6)]Man(b1-4)GlcNAc(b1-4)GlcNAc
Procedure, shortened: as §1

[20] = biological target: Gal(b1-4)GlcNAc(b1-2)[Gal(b1-4)GlcNAc(b1-6)]Man(a1-6)[Gal(b1-4)GlcNAc(b1-2)Man(a1-3)]Man(b1-4)GlcNAc(b1-4)[Fuc(a1-6)]GlcNAc
Procedure, shortened: as §1

[21] = biological target: Gal(b1-4)GlcNAc(b1-3)Gal(b1-4)GlcNAc(b1-2)Man(a1-3)[Gal(b1-4)GlcNAc(b1-3)Gal(b1-4)GlcNAc(b1-2)Man(a1-6)]Man(b1-4)GlcNAc(b1-4)GlcNAc
Procedure, shortened: as §1

[22] = biological target: Gal(b1-4)GlcNAc(b1-3)Gal(b1-4)GlcNAc(b1-2)[Gal(b1-4)GlcNAc(b1-3)Gal(b1-4)GlcNAc(b1-6)]Man(a1-6)[Gal(b1-4)GlcNAc(b1-3)Gal(b1-4)GlcNAc(b1-2)Man(a1-3)]Man(b1-4)GlcNAc(b1-4)GlcNAc
Procedure, shortened: as §1

[23] = biological target: Gal(b1-4)GlcNAc(b1-3)Gal(b1-4)GlcNAc(b1-6)[Gal(b1-3)]GalNAc
Procedure, shortened: as §1

Gal(b1-4)GlcNAc6P = biological target: Gal(b1-4)GlcNAc6P
Procedure, shortened: as §1

[24] = biological target: GalNAc(b1-4)GlcNAc(b1-2)Man(a1-3)[GalNAc(b1-4)GlcNAc(b1-2)Man(a1-6)]Man(b1-4)GlcNAc(b1-4)GlcNAc
Procedure, shortened: as §1

B1: PX15642A-pgi-501-20-501 (Parabacteroides gingivalis) (protein)
chain: CELDRDPEGKDFQQPYTSFVQTKQNRDGLYALLRNTENPRMHFYQELQSDMYCTTITDGNSLAPFVNWDLGILNDHGRADEDEVSGIAGYYFVYNRLNQQANAFVNNTEAALQNQVYKNSTEIANAKSFLAEGKVLQALAIWRLMDRFSFHESVTEVNSGAKDLGVILLKEYNPGYIGPRATKAQCYDYILSRLSEAIEVLPENRESVLYVSRDYAYALRARIYLALGEYGKAAADAKMVVDKYPLIGAADASEFENIYRSDANNPEIIFRGFASATLGSFTATTLNGAAPAGKDIKYNPSAVPFQWVVDLYENEDFRKSVYIAKVVKKDKGYLVNKFLEDKAYRDVQDKPNLKVGARYFSVAEVYLILVESALQTGDTPTAEKYLKALSKARGAEVSVVNMEALQAERTRELIGEGSRLRDMVRWSIPNNHDAFETQPGLEGFANTTPLKAQAPVGFYAYTWEFPQRDRQTNPQLIKNWPI
B1 was tested, and the “glycan array binding signal (z-score)” value (Fuc(a1-2)Gal(b1-3)GlcNAc) was -0.306, the “glycan array binding signal (z-score)” value [1] was 0.224 and the “glycan array binding signal (z-score)” value [2] was -0.094. The “glycan array binding signal (z-score)” value [3] was -0.121, the “glycan array binding signal (z-score)” value [4] was 2.85 and the “glycan array binding signal (z-score)” value [5] was -0.144. For the same binder, the “glycan array binding signal (z-score)” value [6] was 0.849, the “glycan array binding signal (z-score)” value [7] was 1.21 and the “glycan array binding signal (z-score)” value [8] was 0.225. The “glycan array binding signal (z-score)” value [9] was -0.848, the “glycan array binding signal (z-score)” value [10] was -0.744 and the “glycan array binding signal (z-score)” value (Fuc(a1-4)GlcNAc) was 2.72. The “glycan array binding signal (z-score)” value [11] was -0.319, the “glycan array binding signal (z-score)” value [12] was 6.32 and the “glycan array binding signal (z-score)” value [13] was 0.38. The “glycan array binding signal (z-score)” value (Gal(b1-3)Gal) was 0.322, the “glycan array binding signal (z-score)” value [14] was 1.53 and the “glycan array binding signal (z-score)” value [15] was -0.003. The “glycan array binding signal (z-score)” value (Gal(b1-3)GlcNAc6S) was 0.706, the “glycan array binding signal (z-score)” value [16] was -0.298 and the “glycan array binding signal (z-score)” value (Gal(b1-4)Gal) was 0.332. For the same binder, the “glycan array binding signal (z-score)” value [17] was 0.359, the “glycan array binding signal (z-score)” value [18] was -0.027 and the “glycan array binding signal (z-score)” value [19] was 0.733. For the same binder, the “glycan array binding signal (z-score)” value [20] was 0.317, the “glycan array binding signal (z-score)” value [21] was 2.09 and the “glycan array binding signal (z-score)” value [22] was 2.23. The “glycan array binding signal (z-score)” value [23] was 2.71, the “glycan array binding signal (z-score)” value (Gal(b1-4)GlcNAc6P) was -0.285 and the “glycan array binding signal (z-score)” value [24] was 1.15.

Source: the supplement of paper PMC8728848
